Measurements: PubChem BioAssay
Inconclusive results are not listed. Activity calls are given as the source filed them.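 How the source made its calls, unless noted: active means viability increase at or above a cutoff of the median across tested compounds plus 3 SD (cut at about 8.5% in these data, passing the limit was not always enough); inconclusive means some gains above the cutoff, reason not given; inactive means the rest.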

Experiments:
[1] = reducers of endogenous Her2 protein level, primary screen, SKBR3 breast tumor cells, AlphaScreen, ATP viability (AID 461;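 active means Her2 level under about 52% in both replicate screens, with viability over 70% of control, limit read from the data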;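 on Her2 level: lower value means less Her2 protein in the cells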;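 on viability: percent of carrier control wells set as 100% viability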); settings: 18-24 h, measured here: SKBR3 viability, ATP luminescence, at 10 µM
[2] = biological target: Receptor tyrosine-protein kinase erbB-2 (Homo sapiens) (UniProt P04626); assay: as above; settings: 18-24 h, at 10 µM, stronger effect = lower value
Receptor tyrosine-protein kinase erbB-2 (Homo sapiens), sequence (P04626 whole entry, looked up): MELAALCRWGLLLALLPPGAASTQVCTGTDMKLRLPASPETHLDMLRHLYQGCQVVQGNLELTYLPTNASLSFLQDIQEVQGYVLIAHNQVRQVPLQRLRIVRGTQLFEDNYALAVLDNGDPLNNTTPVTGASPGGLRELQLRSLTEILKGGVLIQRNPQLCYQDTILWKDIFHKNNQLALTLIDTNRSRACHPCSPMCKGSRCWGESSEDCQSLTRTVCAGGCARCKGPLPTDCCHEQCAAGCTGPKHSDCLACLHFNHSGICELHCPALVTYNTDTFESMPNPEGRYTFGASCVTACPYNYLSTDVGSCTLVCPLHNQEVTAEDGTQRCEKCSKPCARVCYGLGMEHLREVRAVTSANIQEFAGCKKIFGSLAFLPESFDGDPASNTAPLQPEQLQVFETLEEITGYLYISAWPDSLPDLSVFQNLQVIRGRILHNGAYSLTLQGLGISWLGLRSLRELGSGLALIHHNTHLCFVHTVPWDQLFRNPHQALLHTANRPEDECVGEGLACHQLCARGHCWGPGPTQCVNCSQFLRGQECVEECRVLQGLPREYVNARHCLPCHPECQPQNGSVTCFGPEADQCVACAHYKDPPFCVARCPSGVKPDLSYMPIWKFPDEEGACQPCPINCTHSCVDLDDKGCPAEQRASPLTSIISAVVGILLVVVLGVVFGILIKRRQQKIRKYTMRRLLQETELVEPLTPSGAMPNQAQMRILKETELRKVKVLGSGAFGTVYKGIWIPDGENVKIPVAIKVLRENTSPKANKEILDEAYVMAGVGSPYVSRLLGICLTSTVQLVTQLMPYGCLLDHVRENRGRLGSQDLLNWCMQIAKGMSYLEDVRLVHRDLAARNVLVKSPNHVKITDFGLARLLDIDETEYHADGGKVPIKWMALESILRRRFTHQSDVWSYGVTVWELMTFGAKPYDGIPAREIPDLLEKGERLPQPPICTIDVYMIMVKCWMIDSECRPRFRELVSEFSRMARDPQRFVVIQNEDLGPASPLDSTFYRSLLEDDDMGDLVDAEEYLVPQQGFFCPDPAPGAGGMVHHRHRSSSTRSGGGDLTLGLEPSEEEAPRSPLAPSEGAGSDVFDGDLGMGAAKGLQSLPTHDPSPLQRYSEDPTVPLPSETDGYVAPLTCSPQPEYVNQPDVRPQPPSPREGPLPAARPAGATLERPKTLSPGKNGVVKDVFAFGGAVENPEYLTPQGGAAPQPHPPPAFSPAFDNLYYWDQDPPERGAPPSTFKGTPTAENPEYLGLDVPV

[3] = SK-BR-3 cell growth inhibitors, pilot screen, 24 h, human (AID 572;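 active means viability at or below 10% of carrier control in both of two separate runs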;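 further: compound exposure lasted between 18 and 24 h rather than exactly 24 h; 100% = carrier-treated control wells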); settings: SK-BR-3 viability, CellTiter-Glo luminescence, at 10 µM, stronger effect = lower value
[4] = HUVEC growth inhibition – cell-based, human, primary screen (AID 575;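 active means viability at or below 30% in both replicate assays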;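 further: 100% = median of untreated cell wells with 0.1% DMSO on each plate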); settings: HUVEC proliferation, CellTiter-Glo luminescence, 72 h; at 10 µM; stronger effect = lower value
[5] = growth inhibitors of H69AR lung tumor, primary screen, human, duplicate replicates (AID 580;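 active means viability at or under a set limit in both replicates, limit being median viability minus 3 SD, cut at about 48% in these data, passing the limit was not always enough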;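 further: 100% = mean luminescence of untreated wells and 0% = no signal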); settings: H69AR lung tumor cells viability, ATP luminescence, 72 h; at 10 µM; stronger effect = lower value
[6] = reversal of MRP1-mediated doxorubicin resistance, pilot screen, H69AR cells, doxorubicin co-treatment (AID 601;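 active means viability loss from added drug above about 55%, and viability with drug at most 40%, in both replicates, limit read from the data, passing the limit was not always enough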); settings: CellTiter-Glo, 72 h, at 10 µM; for differential viability (reversal): stronger effect = higher value
[7] = 384-well plate pilot, post-Golgi transport modulator project, inhibition of yeast transport mutant growth (AID 636; in the data active means inhibition above about 31%); settings: absorbance 615 nm, about 18 h, stronger effect = higher value
[8] = growth suppression of yeast trafficking mutant, preliminary HTS, modulators of trafficking downstream of Golgi apparatus project, 1536-format plate, OD 615 nm (AID 637; in the data active means inhibition above about 30%); settings: yeast transport mutant growth, absorbance 615 nm, 18 h; stronger effect = higher value
[9] = OD615 S. cerevisiae growth inhibition, permissive medium, pilot counter-assay, permissive growth control for S. cerevisiae lifespan shortening project (AID 705;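 active means growth inhibition above 25% in both replicates, a cutoff set 3 SD above the mean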); settings: OD615, 24 h, at 10 µM, stronger effect = higher value
[10] = Restrictive medium S. cerevisiae growth inhibition, OD615, pilot screen of yeast lifespan reduction project, restrictive growth control (AID 706;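 active means growth inhibition above a set limit, 3 SD over mean compound inhibition, in both replicates, cut at about 43% in these data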;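 further: modified DeaD lifespan yeast strain shifted to restrictive glucose medium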); settings: OD615, 48 h, at 10 µM, stronger effect = higher value
[11] = viability gain of MRP-1-high H69AR cells under doxorubicin, pilot screen, MRP-1 activator project, CellTiter-Glo, duplicate (AID 807); settings: H69AR viability with doxorubicin, CellTiter-Glo luminescence; at 10 µM; stronger effect = higher value;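 further: compound pretreatment 18-22 h then 72 h combined with doxorubicin; 0% = doxorubicin alone and 100% = vehicle without doxorubicin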
[12] = growth suppression of beta-catenin knockout HCT116, pilot screen, human colon tumor cells (AID 823;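 active means cell viability at or below a set limit in both duplicate runs, the limit being the all-compound median minus 4 SD, cut at about 23% in these data, passing the limit was not always enough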;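 further: 0% = wells killed by 20 µM Hyamine and 100% = untreated DMSO cell wells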); settings: CellTiter-Glo, 60 h, at 10 µM, stronger effect = lower value
[13] = growth suppression of PTEN-deleted HCT116, pilot screen, cell-based, HCT116 clonal line, CellTiter-Glo (AID 824;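 active means viability at or below 27.92% in each of two runs, the all-compound median minus 4 SD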;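 further: 0% = 20 µM Hyamine control and 100% = vehicle cell control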); settings: 60 h, at 10 µM, stronger effect = lower value
[14] = inhibitors of the yeast RAM network, pilot screen, dse1pr::URA3 reporter, 5-FOA selection (AID 869;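 active means inhibition over a set limit, the all-compound mean plus 3 SD, in both replicate runs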;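 further: 0% = DMSO wells with no growth and 100% = 10 µM 1-NA-PP1 with full growth; RAM network block rescues cells from 5-FOA so hits raise OD615 growth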); settings: S. cerevisiae dse1pr::URA3 5-FOA growth, OD615, 2 d; at 10 µM; stronger effect = higher value; strain carries analog-sensitive mutant Cbk1 kinase
[15] = RAM signaling pathway blockade in yeast – S. cerevisiae, Pdr1DBD-CYC8 efflux-inhibited sensitized strain, primary screen (AID 1298;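 active means RAM network inhibition above 8.4% in each of two replicates, 3 SD over the compound average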;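 further: 0% = DMSO untreated cells without growth and 100% = 10 µM 1-NA-PP1 full growth; higher means more yeast growth rescued from 5-FOA killing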); settings: S. cerevisiae cbk1-as DSE1-URA3 strain, 5-FOA growth OD615, 2 d; at 50 µM; stronger effect = higher value
[16] = H69AR cells + 2 uM doxorubicin, measured here: viability with 2 uM doxorubicin, stronger effect = lower value
[17] = H69AR cells, compound alone cytotoxicity

COC(=O)C(C#N)C(=C1C(=O)CC(C)(C)CC1=O)c1ccc(O)cc1 (stereo not given)
92%: viability [6, 17]
95.6%: viability [6, 16]
90%: viability [1]
inactive: Her2 level [2] 92.5% | viability [3] 90% | viability [4] 96.5% | viability [5] 92% | differential viability (reversal) ([6]; H69AR cells + 2 uM doxorubicin) -3.63% | inhibition [7] 0.9% | inhibition [8] -1.17% | growth inhibition [9] -1.85% | growth inhibition [10] 0.91% | viability increase [11] 0.99% | viability [12] 97.5% | viability [13] 101% | inhibition [14] 1.16% | RAM network inhibition [15] 2.01%

COc1cccc(-n2c(SCC(=O)Nc3cc(C)on3)nc3c([nH]c4ccccc43)c2=O)c1
82.6%: viability [6, 16]
66.4%: viability [6, 17]
76%: viability [1]
inactive: Her2 level [2] 90.5% | viability [3] 76% | viability [4] 61.5% | viability [5] 66.4% | differential viability (reversal) ([6]; H69AR cells + 2 uM doxorubicin) -16.2% | inhibition [7] -4.53% | inhibition [8] -0.67% | growth inhibition [9] -3.05% | growth inhibition [10] -0.53% | viability increase [11] -4.78% | viability [12] 82% | viability [13] 73.8% | inhibition [14] 2.33% | RAM network inhibition [15] 1.62%

O=C(OCCN(CCOC(=O)c1ccncc1)S(=O)(=O)c1cccs1)c1ccncc1
104%: viability [6, 17]
102%: viability [1]
inactive: Her2 level [2] 75.5% | viability [3] 102% | viability [4] 99.2% | viability [5] 104% | differential viability (reversal) ([6]; H69AR cells + 2 uM doxorubicin) 6.43% | inhibition [7] -1.64% | inhibition [8] 1.75% | growth inhibition [9] 4.38% | growth inhibition [10] 1.04% | viability increase [11] -2.14% | viability [12] 102% | viability [13] 97% | inhibition [14] 1.63% | RAM network inhibition [15] 4.78%
97.3%: viability [6, 16]

Oc1ccc2ccccc2c1CN1CCN(c2ccccc2F)CC1
73.5%: viability [6, 16]
inactive: Her2 level [2] 90% | viability [3] 110% | viability [4] 90.1% | viability [5] 76.6% | differential viability (reversal) ([6]; H69AR cells + 2 uM doxorubicin) 3.1% | inhibition [7] -3.47% | inhibition [8] -0.33% | growth inhibition [9] -13.8% | growth inhibition [10] -10.6% | viability increase [11] -5.72% | viability [12] 95.4% | viability [13] 93.9% | inhibition [14] 0.72% | RAM network inhibition [15] 0.16%
76.6%: viability [6, 17]
110%: viability [1]

CCCCn1c(CN2CCN(c3ccc(F)cc3)CC2)nc2c1c(=O)n(C)c(=O)n2C
95.5%: viability [6, 17]
99.3%: viability [6, 16]
98%: viability [1]
inactive: Her2 level [2] 93% | viability [3] 98% | viability [4] 66.9% | viability [5] 95.5% | differential viability (reversal) ([6]; H69AR cells + 2 uM doxorubicin) -3.86% | inhibition [7] -3.33% | inhibition [8] -5.74% | growth inhibition [9] -8.42% | growth inhibition [10] -1.05% | viability increase [11] -0.4% | viability [12] 80.3% | viability [13] 85.8% | inhibition [14] 1.07% | RAM network inhibition [15] 3.49%
